The whole screen tested about 150,000 compounds, of which about 540 (0.36%) showed an effect of 50% or more. The sample as a whole holds a higher share of strong results than the screen did.

The test system of this assay is Plasmodium falciparum. As to the kind of experiment: Primary screen in NF54 nanoGlo assay, in single point, at 2uM, 72h; a lower Z score goes with more inhibition. Type of assay: functional, Erythrocyte. As to conditions: timepoint 72 hour.
As for `NC(=O)CN1CCC(Nc2nc3ccccc3n2CCO)CC1`, the % Inhibition (in general, the relative decrease from the control value, in per cent) was -7% and the Z score was found to be 1.08.

Take `Cc1nnc(C(C)NC(=O)C2(C)CCCN(C(=O)c3ccccc3)C2)o1` (stereo not drawn): the “% Inhibition” value was -7% and the Z score is 0.99.

On to `CCN(CC)C(=O)c1cnc2snc(C)c2c1N1CCC(C(=O)Nc2c(C)cc(C)cc2C)CC1`, for which the “% Inhibition” value turned out to be 54% and the Z score is reported as -10.3.

Regarding `CCn1cc(-c2nc(-c3ccccc3C)no2)c(=O)c2cc(F)c(N3CCOCC3)cc21`, the “% Inhibition” value is listed as 40% and the Z score is given as -3.29.

For `CCC(C(=O)Nc1ccc2c(c1)CN(CCc1ccccc1)C(=O)C(C)O2)c1ccccc1` (stereo not drawn), the “% Inhibition” value turned out to be -7% and the Z score is given as 0.66.

Consider `CCc1cc(NC(=O)C2CN(C(=O)C3CCCCC3)C2)n(C)n1`, for which the “% Inhibition” value worked out at -13% and the Z score was 2.45.

Turning to `Cc1ccc(-c2nc(CC(=O)N3CCC(C(C)(C)C)C(O)C3)cs2)o1` (stereo not drawn), the “% Inhibition” value is -3% and the Z score was 0.35.

`Cc1cnc(C2CCOCC2)n1CC1CCN(C(=O)c2cccs2)CC1`: the “% Inhibition” value is on record as -4% and the Z score came to 0.55.

As to `CN(CC[C@H]1CCCCO1)Cc1ccc2cc(O)ccc2c1`, the “% Inhibition” value was found to be -1% and the Z score is on record as 0.18.

Take `O=C(Nc1cccc(C(F)(F)F)c1)C1(F)C(F)(F)C(F)(F)C(F)(F)C(F)(F)C1(F)F`: the “% Inhibition” value was 2% and the Z score was determined as -0.22.

Take `C[C@@]1(NC(=O)CCc2nc(C3CCCC3)no2)CC=CCC1`: the “% Inhibition” value came to -10% and the Z score is 1.9.

Regarding `Cc1nnc(NCc2ccc(-c3cccc(Cl)c3Cl)o2)n1C`, the “% Inhibition” value is recorded as -8% and the Z score stood at 0.79.

Regarding `O=C(c1n[nH]c2c1CCc1ccccc1-2)N1CCCCCC1`, the “% Inhibition” value is recorded as -15% and the Z score is recorded as 1.3.

Consider `Cc1nn(C(F)F)cc1-c1ccc(C(=O)N[C@H]2CCCC[C@@H]2O)cc1`, for which the “% Inhibition” value is 1% and the Z score was found to be -0.28.

Take `CC(=O)N(CC[C@]1(Cc2ccccc2Cl)CCOC(C)(C)C1)Cc1ccco1`: the “% Inhibition” value is 32% and the Z score turned out to be 1.22.

Regarding `Cc1cn2nc(C(=O)NCCc3ccc(S(N)(=O)=O)cc3)cc2c(=O)[nH]1`, the “% Inhibition” value was found to be -18% and the Z score is reported as 3.38.

For `Cc1cnn(CCCNC(=O)C[C@H]2COCCN2Cc2ccc(C)o2)c1`, the “% Inhibition” value was -20% and the Z score is on record as 2.24.

Consider `O=C(Cn1nnc2ccccc21)N(Cc1cccnc1)C1(C(=O)Nc2ccc3c(c2)OCO3)CCCC1`, for which the “% Inhibition” value is on record as 5% and the Z score came to -0.59.

Regarding `O=C(Nc1ccc(-n2cnnn2)cc1)c1coc(-c2ccccc2)n1`, the “% Inhibition” value is listed as -6% and the Z score turned out to be 1.22.

Consider `O=C(Cn1cc(-c2ccccc2)ncc1=O)NC[C@@H]1CCCN2CCCC[C@H]12`, for which the “% Inhibition” value was -8% and the Z score is 0.97.

On to `COc1ccc2cc3n(c2c1)C[C@@](C)(C(=O)NC1CCCC1)N(Cc1ccc(F)cc1)C3=O`, for which the “% Inhibition” value came to 73% and the Z score is recorded as -1.23.

In the case of `Cc1ccc(S(=O)(=O)c2c(NS(=O)(=O)c3ccc(F)cc3)n(CCc3ccccc3)c3nc4ccccc4nc23)cc1`, the “% Inhibition” value amounted to 98% and the Z score is reported as -8.73.

Regarding `CCn1ccc(C(=O)N[C@H]2CCOC[C@@H]2OC)n1`, the “% Inhibition” value was -7% and the Z score is on record as 0.83.

`CN(Cc1ccsc1)C(=O)c1cccs1`: the “% Inhibition” value is -2% and the Z score is on record as 0.22.

Consider `CCN1CC(=O)N[C@H]2CN(C(=O)c3cnn(CC)c3C)CC[C@@H]2OCc2cccc(c2)Oc2cc(OC(C)C)cc(c2)C1=O`, for which the “% Inhibition” value is -5% and the Z score worked out at 0.73.

`Cc1cccc(Cn2c(C(=O)Nc3ccccc3)cc3cc(NC(=O)C4CCC4)ccc32)c1`: the “% Inhibition” value is listed as 13% and the Z score was found to be -2.41.

Regarding `O=C(COc1ccc(Br)cc1)N1CCN(S(=O)(=O)c2ccc3ccccc3c2)CC1`, the “% Inhibition” value is on record as -3% and the Z score is listed as 0.36.

With `CN(CC(F)(F)F)C(=O)CN1C(=O)c2ccccc2C(C)(C)C1=O`, the “% Inhibition” value was 2% and the Z score came to -0.16.

In the case of `CCOc1cc(-c2cc(-c3ccccc3O)nc3ccc4ccccc4c23)cc(Br)c1O`, the “% Inhibition” value amounted to 82% and the Z score is on record as -8.45.

On to `CC(=O)Nc1ncc(Br)cc1C`, for which the “% Inhibition” value is reported as 33% and the Z score is -0.41.

For `Cc1cc(N2CC(OCc3ccccc3)C2)nc(Nc2cccc(O)c2)n1`, the “% Inhibition” value was found to be 91% and the Z score was -12.9.

Take `COc1ccccc1CN1COc2cc3c(cc2C1)OCO3`: the “% Inhibition” value stood at 56% and the Z score is recorded as -4.75.

Consider `CCc1nc2c(C(=O)N3CCOc4c(C)cc(C)cc43)ccnc2[nH]1`, for which the “% Inhibition” value came out at 71% and the Z score is -10.67.

As for `Cc1c(F)cccc1C(=O)N(C)Cc1cc(C2CC2)on1`, the “% Inhibition” value came out at 1% and the Z score is given as -0.14.

Take `CC(C)CNC(=O)CS(=O)(=O)Cc1ccccc1`: the “% Inhibition” value is -6% and the Z score is listed as 1.18.

In the case of `COCCCN(Cc1ccc(C(O)(c2ccc(OC)cc2)c2ccc(OC)cc2)o1)Cc1ccccc1OC`, the “% Inhibition” value is reported as 3% and the Z score worked out at -0.38.

Take `O=C(NC1CC1C1CCCCC1)N1CCS(=O)(=O)CC1` (stereo not drawn): the “% Inhibition” value was 77% and the Z score is listed as -9.17.

`CCOC(=O)N1CCCC[C@H](NC2CCN(c3ccc(F)c(F)c3)CC2)C1`: the “% Inhibition” value was found to be 4% and the Z score is recorded as -0.83.

With `Cc1nc(CNC[C@H](O)c2ccc(Cl)c(F)c2)cs1`, the “% Inhibition” value is 10% and the Z score is on record as -1.19.

Turning to `CCCCN(CC)C(=O)Nc1cc(Cl)c(OC)cc1OC`, the “% Inhibition” value turned out to be 1% and the Z score came out at -0.07.

For `Cc1cc(S(=O)(=O)N(CCN(C)C)C2CCN(C)CC2)c(C)o1`, the “% Inhibition” value is listed as -16% and the Z score amounted to 1.43.

For the molecule `Cc1cc(C)n(Cc2c(C(=O)NCc3ccc(N(C)C)cc3)noc2C)n1`, the “% Inhibition” value is given as -13% and the Z score amounted to 1.35.

`NC(=NCc1ccc(Cl)cn1)N1CCN(c2nccs2)CC1`: the “% Inhibition” value is -4% and the Z score is 0.42.

As for `COc1ccc(CNCCC2C(C)CN(C)C(C)C2Cc2ccccc2)cc1` (stereo not drawn), the “% Inhibition” value amounted to 55% and the Z score was -7.17.

Source of the values: ChEMBL document CHEMBL4888484, “Replenishing the malaria drug discovery pipeline: Screening and hit evaluation of the MMV Hit Generation Library 1 (HGL1) against asexual blood stage Plasmodium falciparum ,using a nano luciferase reporter read-out” (2022).
